In PubChem BioAssay (NCATS):
Results filed as inconclusive are left out. Active and inactive are the calls of the source. The call rests on the fitted dose curve; in most records, active means well fitted curve in the direction sought with a large enough effect; inconclusive means small, poorly fitted or top-dose-only effect, or another doubt; inactive means no such curve, though single readings can be large; an effect the other way counts as inactive or inconclusive.

Tests used:
[1] = qHTS to identify inhibitors of the type 1 interferon - major histocompatibility complex class I in skeletal muscle: primary screen against the NCATS Pharmaceutical Collection (AID 1347407);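 further: luminescence of HiBiT knocked into endogenous HLA-B as interferon-induced MHC class I level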; further: potency means the concentration at half of the fitted maximal effect
Method in brief: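 Immortalized human myoblasts (C25cl48) with HiBiT knocked into endogenous HLA-B*08:01 were stimulated with 4 ng/ml IFN-beta and treated with compounds (8-point, 1:5, top 46 uM final) for 24 h at 37 C; HiBiT lytic luminescence read.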

[2] = qHTS for inhibitors of adenylyl cyclases using a fission yeast platform: a pilot screen against the NCATS LOPAC library (AID 1347410)
Method in brief: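 S. pombe CHP2027 (AC9-GNAS-PDE4D2) carrying a PKA-repressed fbp1-GFP reporter was exposed to LOPAC compounds (final up to 57 µM) for 18 h at 30C in the dark, in EMM with histidine, lysine and uracil; GFP gain-of-signal read by laser scanning cytometry.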

[3] = target: Protein phosphatase 1D (Homo sapiens) (UniProt O15297); assay: RapidFire Mass Spectrometry qHTS Assay for Modulators of WT P53-Induced Phosphatase 1 (WIP1) (AID 1347424);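 further: amount of dephosphorylated VEPPL-S-QETFS peptide product formed by WIP1; series mostly up to about 63 µM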
Sequence of Protein phosphatase 1D (Homo sapiens) (O15297 whole entry, looked up): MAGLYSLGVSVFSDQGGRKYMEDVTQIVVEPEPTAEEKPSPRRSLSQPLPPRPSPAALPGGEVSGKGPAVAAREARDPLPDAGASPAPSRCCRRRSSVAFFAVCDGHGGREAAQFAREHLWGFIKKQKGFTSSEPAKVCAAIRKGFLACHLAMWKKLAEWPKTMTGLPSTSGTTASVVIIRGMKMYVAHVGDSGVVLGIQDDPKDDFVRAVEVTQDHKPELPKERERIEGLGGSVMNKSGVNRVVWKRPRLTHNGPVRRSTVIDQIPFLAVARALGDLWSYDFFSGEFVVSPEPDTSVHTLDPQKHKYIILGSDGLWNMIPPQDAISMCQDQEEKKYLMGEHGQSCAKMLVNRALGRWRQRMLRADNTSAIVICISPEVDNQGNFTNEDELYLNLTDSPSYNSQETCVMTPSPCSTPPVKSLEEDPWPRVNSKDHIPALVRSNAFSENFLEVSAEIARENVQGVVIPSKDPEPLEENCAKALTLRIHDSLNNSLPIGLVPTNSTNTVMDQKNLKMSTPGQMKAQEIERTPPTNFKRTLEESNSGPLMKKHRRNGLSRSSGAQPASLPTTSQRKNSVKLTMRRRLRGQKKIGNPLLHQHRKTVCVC
Method in brief: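 RapidFire mass spectrometry measured dephosphorylated peptide after 5 min room-temperature reaction of 2 uM VEPPL-pS-QETFS with 10 nM WIP1 (50 mM Tris-HCl pH 7.5, 30 mM MgCl2, 0.1 mM EGTA, BSA), following 1 hr compound preincubation; 1 uM isotope-labelled product standard.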

[4] = Validation qHTS assay for inhibitors of Activation Induced Cytidine Deaminase (AID): UDG Counterscreen signal (AID 1347427)
Method in brief: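 Fluorescence at 560 nm excitation, 665 nm emission reports UDG signal after 250 mM NaOH (2x) addition and 30 min. Enzymes (AID 1 uM, UDG 2 U/mL, at 4/3x) preincubated 10 min with compound, then 4 h with 4x 250 nM DJC20/DJC23 substrate at room temperature.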

[5] = target: Single-stranded DNA cytosine deaminase (Homo sapiens) (UniProt Q9GZX7); assay: Validation qHTS assay for inhibitors of Activation Induced Cytidine Deaminase (AID): AID signal (AID 1347429)
Sequence of Single-stranded DNA cytosine deaminase (Homo sapiens) (Q9GZX7 whole entry, looked up): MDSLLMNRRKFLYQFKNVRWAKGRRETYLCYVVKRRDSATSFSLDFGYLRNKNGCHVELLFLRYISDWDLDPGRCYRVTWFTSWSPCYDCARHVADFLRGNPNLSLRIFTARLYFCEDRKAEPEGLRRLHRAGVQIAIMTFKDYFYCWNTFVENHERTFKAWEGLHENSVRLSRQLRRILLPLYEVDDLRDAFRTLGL
Method in brief: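 Compounds (up to 114 uM final) are tested against AID plus UDG using DJC20/DJC23 FRET substrate. Reactions incubate 4 hr at room temperature, receive NaOH for 30 min, and are read at Ex 540/Em 590 nm.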

[6] = Primary qHTS for inhibitors of La Crosse Virus (LACV) - induced cell death in SH-SY5Y cells (AID 1508616);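 further: top concentration of the series differs between compounds; higher means more rescue of cells from virus-induced death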
Method in brief: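 Screening measures cell viability in LACV-infected SH-SY5Y cultures. Compound was added before virus (0.01 MOI), and ATP was detected by luminescence 6 days later.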

[7] = target: Lysine-specific demethylase 5B (Homo sapiens) (UniProt Q9UGL1); assay: Optimization screen for KDM5B Histone Demethylases FDH coupled qHTS against the LOPAC library (AID 1347166)
Sequence of Lysine-specific demethylase 5B (Homo sapiens) (Q9UGL1 whole entry, looked up): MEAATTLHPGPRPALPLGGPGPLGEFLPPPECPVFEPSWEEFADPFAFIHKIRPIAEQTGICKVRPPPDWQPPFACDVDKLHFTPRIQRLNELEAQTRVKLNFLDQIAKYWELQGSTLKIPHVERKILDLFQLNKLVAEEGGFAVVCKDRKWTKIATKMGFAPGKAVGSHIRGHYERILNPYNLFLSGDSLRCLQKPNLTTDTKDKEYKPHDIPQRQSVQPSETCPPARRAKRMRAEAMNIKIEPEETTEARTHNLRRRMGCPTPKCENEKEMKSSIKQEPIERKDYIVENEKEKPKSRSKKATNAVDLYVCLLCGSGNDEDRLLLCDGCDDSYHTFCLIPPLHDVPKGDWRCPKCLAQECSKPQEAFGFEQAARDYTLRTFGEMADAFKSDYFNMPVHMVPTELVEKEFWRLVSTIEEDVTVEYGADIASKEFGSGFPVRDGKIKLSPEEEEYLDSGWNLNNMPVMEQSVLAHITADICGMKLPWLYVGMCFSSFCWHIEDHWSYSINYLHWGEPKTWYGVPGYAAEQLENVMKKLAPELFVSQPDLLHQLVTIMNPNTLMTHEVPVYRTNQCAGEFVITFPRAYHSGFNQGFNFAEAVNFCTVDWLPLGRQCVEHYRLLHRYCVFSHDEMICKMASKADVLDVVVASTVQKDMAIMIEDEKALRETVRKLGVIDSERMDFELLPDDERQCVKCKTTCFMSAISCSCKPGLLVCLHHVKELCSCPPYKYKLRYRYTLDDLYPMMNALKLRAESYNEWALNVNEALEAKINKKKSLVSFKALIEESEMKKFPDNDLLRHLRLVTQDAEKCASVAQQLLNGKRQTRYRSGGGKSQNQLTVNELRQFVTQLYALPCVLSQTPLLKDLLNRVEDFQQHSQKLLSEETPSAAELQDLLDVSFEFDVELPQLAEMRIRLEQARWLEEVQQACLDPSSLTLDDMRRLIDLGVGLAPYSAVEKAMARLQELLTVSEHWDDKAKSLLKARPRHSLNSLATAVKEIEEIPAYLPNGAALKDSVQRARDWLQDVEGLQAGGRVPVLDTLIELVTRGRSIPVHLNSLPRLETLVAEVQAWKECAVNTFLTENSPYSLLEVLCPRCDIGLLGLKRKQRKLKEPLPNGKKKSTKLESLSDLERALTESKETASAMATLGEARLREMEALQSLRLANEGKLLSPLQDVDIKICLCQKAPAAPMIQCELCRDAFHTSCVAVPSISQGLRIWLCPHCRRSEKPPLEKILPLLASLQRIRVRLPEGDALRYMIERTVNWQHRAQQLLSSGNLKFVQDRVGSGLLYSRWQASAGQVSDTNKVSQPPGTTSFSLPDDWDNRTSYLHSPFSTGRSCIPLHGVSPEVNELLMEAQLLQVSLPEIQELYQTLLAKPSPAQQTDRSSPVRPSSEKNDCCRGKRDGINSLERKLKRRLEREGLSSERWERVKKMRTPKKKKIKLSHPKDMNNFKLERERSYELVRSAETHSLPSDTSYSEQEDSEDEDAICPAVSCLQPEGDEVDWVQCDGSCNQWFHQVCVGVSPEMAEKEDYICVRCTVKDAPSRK
Method in brief: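 KDM5BDeltaAP (200nM final) in 50mM HEPES pH 7.5, 0.01% Tween-20 was preincubated with compound for 10 min at room temperature. A substrate mix of 12.5uM H3K4Me3, 25uM a-ketoglutarate, ascorbate, Fe2+, NAD+ and formaldehyde dehydrogenase was then added. NADH fluorescence (340/450 nm) was read initially and after 30 min.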

[8] = target: Calcium and integrin-binding protein 1 (Homo sapiens) (UniProt Q99828); assay: Validation qHTS for Identification of Calcium Integrin Binding protein 1 (CIB1) Competitor (AID 1508618)
Sequence of Calcium and integrin-binding protein 1 (Homo sapiens) (Q99828 whole entry, looked up): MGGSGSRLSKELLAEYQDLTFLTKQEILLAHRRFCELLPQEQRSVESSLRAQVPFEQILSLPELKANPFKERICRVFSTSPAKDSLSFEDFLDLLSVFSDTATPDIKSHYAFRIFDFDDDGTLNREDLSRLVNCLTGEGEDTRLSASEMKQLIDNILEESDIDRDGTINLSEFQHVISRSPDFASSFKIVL
Method in brief: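 In this qHTS validation, the LOPAC set (up to 114 uM) was tested for blocking CIB1 binding to a fluorescein-tagged alphaIIb peptide, with FP detection at 480/540 nm.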

[9] = target: Calcium and integrin-binding protein 1 (Homo sapiens) (UniProt Q99828); assay: Primary qHTS for Identification of Calcium Integrin Binding Protein 1 (CIB1) Competitor (AID 1508620);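 further: GST tagged CIB1 binding a fluorescein labelled alphaIIb integrin peptide tracer; top concentration of the series differs between compounds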
Method in brief: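 CIB1-GST (1 uM final) and compound incubated 15 min at room temperature before adding FITC-alphaIIb peptide tracer (100 nM final). Competition for binding read by fluorescence polarization (ex 480, em 540) after another 15 min at room temperature.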

[10] = Counterscreen qHTS for small molecule stabilizers of the endoplasmic reticulum resident proteome: GLuc-NoTag assay (AID 1508627); further: potency means the concentration at half of the fitted maximal effect
Method in brief: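 Counterscreen line: SH-SY5Y-GLuc-NoTag cells, treated with compound 19 hr before a 4 hr, 100 nM thapsigargin calcium depletion. Secreted Gaussia luciferase in the medium was measured by luminescence after coelenterazine was added (0.07x final), with cells unlysed.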

[11] = qHTS to identify inhibitors of the type 1 interferon - major histocompatibility complex class I in skeletal muscle: primary screen against the NCATS Mechanism Interrogation Plate v5.0 (MIPE) Libary (AID 1347411); further: nearly all actives have a fitted effect of over 65% in size
Method in brief: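 IFN-beta-driven (4 ng/ml) HLA-B-HiBit expression in CRISPR-tagged C25cl48 myoblasts; compounds 11-pt, 1:3, max 46 uM, 24 hr exposure; lytic NanoLuc complementation luminescence.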

[12] = target: Protein phosphatase 1D (Homo sapiens) (UniProt O15297); assay: Rhodamine-PBP qHTS Assay for Modulators of WT P53-Induced Phosphatase 1 (WIP1) (AID 1347425)
Method in brief: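 Steps: enzyme with Rh-PBP sensor and compounds, room-temperature incubation of 1 hr, baseline read, addition of VEPPL-pS-QETFS (10 uM final), kinetic fluorescence reads at 525/598 nm. Activity equals final minus baseline signal.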

[13] = Vero cells viability qHTS for Zika virus inhibitors (AID 1347167)
Method in brief: (§1)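 Luminescent ATP readout (CellTiter Glo) after 30 min at 37 degrees C gives viability; cells in DMEM + 4% FBS were treated 24 to 48 hours with compound, following overnight attachment.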

[14] = HepG2 cells viability qHTS for Zika virus inhibitors (AID 1347168)
Method in brief: as §1

[15] = Tertiary RLuc qRT-PCR qHTS assay for Zika virus inhibitors (AID 1347169); further: top concentration of the series differs between compounds; nearly all actives have a fitted effect of over 55% in size
Method in brief: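 Vero cells (1,000 per well) plated overnight at 37 degrees C, treated with compound in DMSO, then infected with recombinant ZIKV-RLuc (Cambodian) at MOI 1-2 for 48-72 hrs. Live-cell Renilla luciferase substrate added; luminescence read after 1-1.5 hrs.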

[16] = qHTS to identify inhibitors of the type 1 interferon - major histocompatibility complex class I in skeletal muscle: primary screen against the NCATS LOPAC collection (AID 1347405);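 further: lytic HiBiT luminescence reporting HLA-B protein level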
Method in brief: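 IFN-beta-stimulated (4 ng/ml) HLA-B HiBiT knock-in myoblasts, compound-treated 24 hrs up to 46 uM final; signal via LgBiT complementation and furimazine luminescence.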

Measured: Potency

CCN(CC)CCCC(C)Nc1c2ccc(Cl)cc2nc2ccc(OC)cc12 (stereo not given)
inactive: [1] | [2] | [3] | [4] | [5] | [6]

CC(C)(C)c1onc(OCP(=O)(O)O)c1CC(N)C(=O)O (stereo not given)
inactive: [7] | [2] | [4] | [5] | [6] | [8]

CC(=O)c1ccc2c(c1)N(CCCN(C)C)c1ccccc1S2
inactive: [1] | [2] | [3] | [6] | [8] | [9] | [10]

CC(C)c1c(C(=O)Nc2ccccc2)c(-c2ccccc2)c(-c2ccc(F)cc2)n1CC[C@@H](O)C[C@@H](O)CC(=O)O
inactive: [1] | [2] | [11] | [3] | [12] | [6] | [8] | [9]

CC(C)(C(=O)O)c1ccc(C(O)CCCN2CCC(C(O)(c3ccccc3)c3ccccc3)CC2)cc1 (stereo not given)
inactive: [7] | [2] | [3] | [12] | [6]

CSc1ccc2c(c1)N(CCC1CCCCN1C)c1ccccc1S2 (stereo not given)
active: [10] 50.1 µM
not listed: [1] | [11] | [13] | [14] | [15] | [16]
inactive: all other assays above

CSc1ccc2c(c1)C(N1CCN(C)CC1)Cc1ccccc1S2 (stereo not given)
inactive: [7] | [2] | [3] | [12] | [4] | [5] | [6] | [9]

CCCCN(CCCC)CC(O)c1cc(Cl)cc2c1-c1ccc(Cl)cc1/C2=C/c1ccc(Cl)cc1 (stereo not given)
inactive: [1] | [2] | [11] | [3] | [12] | [6] | [8] | [9]

C[C@H]1O[C@@H](n2cc(F)c(=O)[nH]c2=O)[C@H](O)[C@@H]1O
inactive: [1] | [2] | [11] | [3] | [6] | [8] | [9]

CN(N=O)C(=O)N[C@@H]1[C@@H](O)[C@H](O)[C@@H](CO)O[C@@H]1O
inactive: [1] | [11] | [3] | [12] | [6] | [9]

CCN(CC)CCNC(=O)c1c(C)[nH]c(/C=C2\C(=O)Nc3ccc(F)cc32)c1C
active: [1] 10.5 µM
inactive: [2] | [3] | [6] | [8] | [9]

Cn1c(=O)c2c(ncn2CC2OCCO2)n(C)c1=O
inactive: [1] | [11] | [3] | [12] | [6] | [9]

O=C1O[C@H]([C@@H](O)CO)C(O)=C1O
inactive: [1] | [3] | [12] | [6]

CNCCCC1c2ccccc2C=Cc2ccccc21
inactive: [1] | [2] | [3] | [12] | [4] | [5] | [6] | [8] | [9]

N[C@H](C(=O)O)c1ccc(O)cc1
inactive: [13] | [14] | [15] | [1] | [3] | [12] | [6] | [9]

CN(C)CCCN1c2ccccc2Sc2ccc(Cl)cc21
inactive: [7] | [2] | [3] | [4] | [5] | [6] | [8] | [9]

C[C@H](NC(CCc1ccccc1)C(=O)O)C(=O)N1CCC[C@H]1C(=O)O (stereo not given in full)
inactive: [1] | [2] | [3] | [12] | [6] | [8] | [9]

CN1[C@@H]2CC(OC(=O)[C@H](CO)c3ccccc3)C[C@H]1[C@@H]1O[C@@H]12 (stereo not given in full)
inactive: [1] | [3] | [12] | [6]

C#CCN(C)Cc1ccccc1
inactive: [7] | [2] | [3] | [4] | [5] | [6] | [8] | [9]

CC(C(O)c1ccc(O)cc1)N1CCC(Cc2ccccc2)CC1 (stereo not given)
not listed: [1] | [11] | [13] | [14] | [15] | [16]
inactive: all other assays above

CNCC(O)c1ccc(O)c(O)c1 (stereo not given)
inactive: [16] | [1] | [2] | [3] | [12] | [4] | [5] | [6] | [8]

CCOc1ccc2ccccc2c1C(=O)N[C@@H]1C(=O)N2[C@@H]1SC(C)(C)[C@@H]2C(=O)O
inactive: [1] | [3] | [12] | [6] | [9]

CCC(=O)Nc1ccc(O)cc1
inactive: [1] | [3] | [12] | [6] | [9]

Cc1ncc([N+](=O)[O-])n1CC(O)CCl (stereo not given)
inactive: [1] | [3] | [12] | [6] | [9]

CS(=O)(=O)c1ccc([C@@H](O)[C@@H](CF)NC(=O)C(Cl)Cl)cc1
inactive: [1] | [3] | [12] | [6] | [9]

O=C(Oc1ccccc1C(=O)O)c1ccccc1O
inactive: [1] | [3] | [12] | [6] | [9]

C[C@@H]1CN(c2c(F)c(F)c3c(=O)c(C(=O)O)cn(C4CC4)c3c2F)C[C@H](C)N1
inactive: [1] | [3] | [12] | [6] | [9]

C[C@@H]1C[C@H]2[C@@H]3C[C@H](F)C4=CC(=O)C=C[C@]4(C)[C@@]3(F)[C@@H](O)C[C@]2(C)[C@@]1(O)C(=O)CO
inactive: [1] | [3] | [12] | [6] | [9]

CC1CC(OC(=O)C(O)c2ccccc2)CC(C)(C)N1C (stereo not given)
inactive: [1] | [3] | [12] | [6] | [9]
